# Source: PubChem BioAssay (The Scripps Research Institute Molecular Screening Center)
# Hits are enriched below; roughly 3.4% of the tested compounds scored in any of these assays.
# TEAD-YAP inh – TEAD-YAP interaction inhibition, primary screen, TEAD-YAP interaction inhibitor project, luminescence, HEK-TIYL cells | inhibition, % at 9.12 µM | TEAD-Gal4/YAP UAS-luciferase luminescence | AID 1259422, 2018 | hit rate 1.4% among 640,000; in the data active means inhibition above about 32%;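 further: 0% = median of test compound wells and 100% = reference inhibitor wells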
# GPR151 ag – activators of human GPR151, primary screen, cell-based, PathHunter beta-arrestin, luminescence | PathHunter beta-arrestin GPR151 cells | activation, % at 11.2 µM | hit rate 1% among 650,000 | AID 1508602, 2020; in the data active means activation above about 4.9%;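 further: 0% = median of compound wells and 100% = cells with positive control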
# MITF primary – MITF inhibitors, primary screen, biochemical, AlphaScreen, human. Microphthalmia-associated transcription factor (Homo sapiens), O75030. AID 1259374, 2018. inhibition, % at 2.6 µM. AlphaScreen MITF homodimerization, bead proximity signal. hit rate 0.91% among 650,000; in the data active means inhibition above about 50%;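 further: 0% = vehicle wells with protein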
# FBW7 activator – FBW7 E3 ligase activators, primary screen, biochemical, AlphaScreen, human; hit rate 0.13% among 650,000; F-box/WD repeat-containing protein 7 (Homo sapiens), Q969H0; AlphaScreen FBW7–phospho-cyclin E peptide binding, activator screen; AID 1259310, 2017; normalized activity (activation), % at 26.1 µM; in the data active means normalized activity above about 1.9%;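 further: purified mutant Fbw7 with reduced substrate affinity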
# Target sequence (Q969H0 whole entry, looked up): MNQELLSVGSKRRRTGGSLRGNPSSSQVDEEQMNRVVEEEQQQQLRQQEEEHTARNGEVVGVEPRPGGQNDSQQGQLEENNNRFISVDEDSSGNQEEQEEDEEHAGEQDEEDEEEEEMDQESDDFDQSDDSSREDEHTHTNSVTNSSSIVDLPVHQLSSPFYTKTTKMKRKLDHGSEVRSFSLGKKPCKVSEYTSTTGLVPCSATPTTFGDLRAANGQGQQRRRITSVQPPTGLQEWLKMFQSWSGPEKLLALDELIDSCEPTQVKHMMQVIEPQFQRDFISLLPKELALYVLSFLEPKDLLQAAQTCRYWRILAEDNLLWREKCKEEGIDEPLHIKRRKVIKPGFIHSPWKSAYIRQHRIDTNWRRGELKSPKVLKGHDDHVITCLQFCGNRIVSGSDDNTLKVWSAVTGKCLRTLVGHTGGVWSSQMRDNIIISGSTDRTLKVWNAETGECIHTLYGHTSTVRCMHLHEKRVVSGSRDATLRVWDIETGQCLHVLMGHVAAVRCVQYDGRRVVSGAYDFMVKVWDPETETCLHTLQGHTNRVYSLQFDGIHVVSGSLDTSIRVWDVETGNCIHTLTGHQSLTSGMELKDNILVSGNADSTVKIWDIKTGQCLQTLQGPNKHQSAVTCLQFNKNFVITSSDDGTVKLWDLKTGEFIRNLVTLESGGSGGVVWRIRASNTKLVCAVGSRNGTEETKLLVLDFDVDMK
# * = called active by the depositor; ! = not confirmed by another sample.
SMILES,TEAD-YAP inh,GPR151 ag,MITF primary,FBW7 activator
Cc1ccc(NS(=O)(=O)c2cn(C)c(=O)n(C)c2=O)cc1C,-3,2,-5,0
COc1ccccc1/C=C(\C#N)C(=O)Nc1ccc(C)cc1,-2,2,3,0
Cc1c(C(=O)Nc2ccc(Oc3ccccc3)cc2)sc2ncn(CC(=O)N3CC(C)CC(C)C3)c(=O)c12 (stereo not drawn),5,3,4,0
CCn1c(=N)c(C(=O)NC2CCCC2)cc2c(=O)n3cccc(C)c3nc21,14,1,0,0
COc1ccc(/C=N/n2cnc3ccccc32)cc1,-31,0,-6,0
COc1cc(C(=O)COC(=O)c2ccc(Cl)cc2N)cc(OC)c1OC,53*,0,1,0
CC(C)C(OC(=O)CN1C(=O)C2CCCCC2C1=O)C(=O)NC(N)=O (stereo not drawn),6,0,7,0
C=CCN1C(=O)/C(=C\c2cc(Cl)c(O)c(Cl)c2)C(=O)NC1=S,1,0,6,0
O=C(COc1cccc2ccccc12)NNC(=O)NC12CC3CC(CC(C3)C1)C2,19,0,3,0
CNC(=O)c1ccccc1Nc1cc(Nc2ccc3c(c2)CC(=O)N3)ncc1C(F)(F)F,51*,0,16,0
NC(=O)c1sc2nc3cc4c(cc3cc2c1N)OCO4,73*,-2,-4,0
CN1C(C(=O)Nc2ccccn2)=C(O)c2sccc2S1(=O)=O,-4,0,9,2.0*!
O=C(Nc1cccc(C(F)(F)F)c1)c1nn2c(C(F)(F)F)cc(-c3ccccc3)nc2c1Cl,-6,0,16,0
Nc1ccc(Oc2ccc3c(c2)C(=O)N(Cc2cccnc2)C3=O)cc1,35*,1,10,0
CN(c1ccccc1)c1ccc(C2NN=C(c3ccccc3)S2)cc1 (stereo not drawn),-1,-2,-34,2.1*
COCCOC(=O)c1[nH]c2c(c1C)C(=O)CC(c1ccc(N(C)C)cc1)C2 (stereo not drawn),-7,1,0,0
OCCCNc1ccc2ncc(-c3ccsc3)n2n1,51*,-2,0,1
O=C(N=c1sn2c(c1[N+](=O)[O-])CCCCC2)c1ccccc1,84*,-2,-2,0
Cc1ccc2[nH]c3c(=O)n(C)nnc3c2c1,-2,0,-16,0
Cc1cccc2cc3c(nc12)OC(C)C(=O)N(Cc1cccnc1)C3 (stereo not drawn),1,0,-2,0
CCC1=NN2C(=N)/C(=C/c3cc(Cl)c(OCCOc4ccccc4Cl)c(OC)c3)C(=O)N=C2S1,-6,-1,-5,0
CCC(=O)NC(c1ccc(OC)cc1)c1cc([N+](=O)[O-])c2cccnc2c1O (stereo not drawn),-3,-2,55*,-1
Cc1[nH]n(-c2ccccc2)c(=O)c1/C=N/NC(=O)c1ccc(O)cc1O,12,3,59*,0
COc1ccc(C(Nc2cc(C)ccn2)c2ccc3cccnc3c2O)cc1OC (stereo not drawn),61*,-1,28,0
N#Cc1cc(-c2ccnc(Nc3ccc(-n4cnc(N5CCC(O)CC5)n4)cc3)n2)ccc1N1CCC(O)CC1,50*,1,-3,0
SMILES,TEAD-YAP inh,GPR151 ag,MITF primary,FBW7 activator
CCN1/C(=C/c2ccc3ccccc3[n+]2CC)Sc2ccc(I)cc21,68*,4,18,0
Nc1ccc2oc(-c3ccc(O)cc3)nc2c1,89*,-6,6,0
COC(=O)c1cc(C(=O)OC)c(C(=O)OC)nc1C(=O)OC,10,1,-2,0
COc1cccc(OC)c1C(=O)N=c1sc2cc(F)ccc2n1C,9,2,11,0
O=C(C1CC(Cc2cccc(Cl)c2)=NO1)N1CCC(C(O)c2ccccc2)CC1 (stereo not drawn),-26,1,1,0
CCc1ccc(NS(=O)(=O)c2cc(Br)cc3c2N(C(C)=O)CC3)cc1,47*,0,13,0
O=C(N/N=C/c1cc(Cl)ccc1O)C(=O)Nc1ccccc1OC(F)(F)C(F)F,79*,1,-6,0
CCOC(=O)c1sc(N/N=C/c2ccccc2O)nc1C,49*,1,7,0
CS(=O)(=O)N1N=C(c2ccc(Br)cc2)CC1c1ccco1 (stereo not drawn),-50,-4,4,0
CC(=O)c1c(-c2ccccc2)[nH]c2ccccc12,46*,4,5,0
CCOc1ccc(Nc2nc(-c3c(C)nc4ccccn34)cs2)cc1,70*,0,3,1
Cc1nc2ccccn2c1C(=O)NCc1ccccc1Oc1ccccc1,3,-1,21,1.9*
Cc1nnc(N/N=C/c2cc([N+](=O)[O-])ccc2Cl)n1N,-7,3,7,-1
N#C/C(=C\c1ccc(O)c(Br)c1)c1nc(-c2ccc3c(c2)OCO3)cs1,-11,0,1,0
CC(=O)Oc1ccc(C(=O)c2ccc(OC(C)=O)cc2)cc1,3,1,16,0
COc1ccc(N2CCN(C(=O)c3ccc(CS(=O)c4ccc(C)cc4)o3)CC2)cc1 (stereo not drawn),56*,0,-1,0
CCC(=O)Nc1ccc(C2=NNC(=Nc3ccc(C)cc3)SC2)cc1,-7,0,16,0
COc1cccc(CCNC(=O)c2cn(C)c3cc(-c4cn[nH]c4)ccc23)c1,3,-2,10,0
Cc1onc(-c2ccccc2Cl)c1C(=O)Nc1c2c(nn1-c1ccc(Cl)cc1)CS(=O)(=O)C2,-3,0,5,0
COc1cc(C(=O)N/N=C/c2ccc(Br)s2)cc(OC)c1OC,59*,1,-3,0
Oc1cccc2ccc(/C=C/c3ccc(Cl)cc3)nc12,46*,-2,5,0
CNC(=O)Cc1nc2ccccc2n1CC(=O)Nc1ccc(Br)cc1,5,-1,12,0
CCn1c(N2CCC(C(=O)NC3CCN(Cc4ccccc4)CC3)CC2)nc2ccccc21,39*,0,9,0
COc1ccc(CCNc2nc(Nc3nccc4ccccc34)nc3c2ncn3C2CCCCC2)cc1,33*,-1,4,0
CCOc1ccc(NC(=O)c2ccc(O)cc2)cc1,64*,-3,1,1
SMILES,TEAD-YAP inh,GPR151 ag,MITF primary,FBW7 activator
CCCCOc1ccc(C(=O)N2C(=O)C(=O)c3ccccc32)cc1,14,-9,3,1
Cc1cccc(Nc2cc(N3CCCCC3)c3noc4c3c2C(=O)c2ccccc2-4)c1,11,0,52*,0
Cc1onc(-c2ccccc2Cl)c1-c1nc(-c2cccnc2)no1,58*,-2,4,0
COc1ccc(C(=O)NC(=S)N2CCN(c3ccc([N+](=O)[O-])cc3)CC2)cc1,-1,0,17,0
O=C(Nc1ccc(F)cc1)c1ccc2c(c1)OCCO2,59*,-7,-1,0
O=C(c1cc([N+](=O)[O-])ccc1Cl)N1CCN(c2cccc(Cl)c2)CC1,32*,-1,-12,0
